The other results are listed elsewhere or left out. Results filed as inconclusive are left out. A number with no mark means an inactive call.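 How the source made its calls: active means dose curves showing G6PC suppression whose half-maximal dose is at most twice the top valid dose; inconclusive means flat curves with moderate negative activity, or unreliable fits; inactive means the rest.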
assay: suppressors of forskolin-stimulated G6PC mRNA, dose response, PGC-1a acetylation activator project, cell-based, hepatocytes, RT-qPCR, cherry-picked samples (AID 743463); conditions: primary mouse hepatocytes; series mostly up to 26 µM; G6PC suppression (normalized activity, % of positive control; higher = more suppression): at the top concentration;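 further: G6PC expression relative to GAPDH housekeeping gene as delta delta Ct; 0% = median of neutral control wells and 100% = median of positive control wells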

| Structure (SMILES) | G6PC suppression (normalized activity, % of positive control; higher = more suppression) |
| --- | --- |
| O=C(NCCC1CCCCN1S(=O)(=O)c1cccs1)C(=O)Nc1ccc(F)cc1F (stereo not given) | -32.6% |
| CC(C)CCNc1nc(N2CCCC2)c2c(c1C#N)CCN(C)C2 | 120% |
| CCOC(=O)c1c(-c2ccc(C)cc2C)csc1NC(=O)CSc1nnnn1C | -2.87% |
| CCOC(=O)c1c(NC(=O)CSc2cn(CC)c3ccccc23)sc2c1CCC2 | -7.69% |
| CCC(C)(C)n1nnnc1C(c1ccccc1OC)N1CCSCC1 (stereo not given) | -37.1% |
| Cc1ccc(S(=O)(=O)Nc2ccc3c(c2)C(=O)N([C@@H](C)CO)C[C@@H](C)[C@H](CN(C)C(=O)Nc2cccc4ccccc24)OCCCC[C@H](C)O3)cc1 | 10.1% |
| O=C(NCc1ccccc1)C(c1ccccc1)N(C(=O)c1csnn1)c1ccc(F)cc1 (stereo not given) | 51% [at 8 µM] |
| Cc1ccc(OCC(=O)NCCCNC(=O)c2cccnc2)cc1C | 43.4% |
| Cc1cc(C)c2c(-n3cccc3)c(C(=O)NNS(=O)(=O)c3ccc(F)cc3)sc2n1 | 18% |
| O=S(=O)(NCc1ccccc1Br)c1ccccc1Br | 38.2% |
| CCOc1ccccc1CN1CCN(C2CCC2)CC1CCO (stereo not given) | 0.835% |
| Cc1cc(C(=O)NNS(=O)(=O)c2ccccc2C(F)(F)F)nn1C(C)(C)C | -16.2% |
| COc1ccc(Nc2nnc(C)c3ccccc23)cc1 | 34.4% |
| COc1ccc(-n2nnnc2CNC(=O)c2ccc3ccccc3c2)cc1 | 340% |
| CCCCC(=O)Nc1ccc(C(=O)NCCCn2ccnc2)cc1 | 15.2% |
